According to ChEMBL document CHEMBL3988442, “University of Dundee, Small-Polar-MMV Screening Library” (2021):
Hit rate of the full screen: of about 48,000 compounds, about 13,000 (27%) showed an effect of 50% or more. Some of the results follow.

tested on: Wolbachia pipientis; test: Anti-Wolbachia Cell-Based Screen; type: functional; set-up: scale not given: in the data most compounds retested in dose-response had high values; details: 5 µM

Compound	Percent Effect
CCC(=O)N1CCC(Cc2nccnc2Nc2ccccn2)CC1	7.091%
CNC(=O)COC1COC2(CCN(c3ncccn3)CC2)C1.O=C(O)C(F)(F)F (stereo not drawn)	21.38%
CC(NCc1cccnc1)c1cc2c(cc1Br)OCCO2 (stereo not drawn)	-3.161%
O=C(c1ccc(Cl)o1)N1CCCC(c2cc(C(F)(F)F)[nH]n2)C1 (stereo not drawn)	-0.4503%
CCCN(CCS(C)(=O)=O)C1CCc2ccccc2C1 (stereo not drawn)	9.171%
CC(C)(C)c1nc(CN2CCCC(Cn3cncn3)C2)cs1 (stereo not drawn)	5.475%
Cc1csc(N2CCN(C(=O)Cc3ccc(C)s3)CC2)n1	9.508%
CC(SCCS(C)(=O)=O)c1nc(Cc2ccccc2)no1 (stereo not drawn)	-6.547%
CC(C)C(NC(=O)c1ccc(N2CCOCC2)nc1)c1cccs1 (stereo not drawn)	15.66%
Cc1cc(C(=O)N(C)C(C)CC(C)C)on1 (stereo not drawn)	-13.06%
CC(C)Cc1ncc2c(n1)CN(C(=O)Cn1c(=O)oc3ccccc31)C2	-4.555%
CCCn1ccc2cc(NC(=O)NCCn3cnnc3CC)ccc21	-13.76%
COC(=O)[C@H]1C[C@@H](O)CCN1S(=O)(=O)c1cc(C)c(Cl)cc1C	-11.31%
O=C(O)C(F)(F)F.O=C1[C@H]2CN(CC3CCOCC3)C[C@H]2CN1c1ccsc1	-12.76%
CC(=O)N1CCC(N[C@@H]2CO[C@H](CNC(=O)C3CCCC3)[C@H]2O)CC1	-17.04%
Cc1nc(CN2CCC(CNC(=O)C3CCOC3)CC2)oc1C (stereo not drawn)	-1.518%
Nc1cc2c(nn1)CCN(C(=O)c1cccc3c1OCO3)C2	99.08%
OCC(O)CN1CCc2onc(-c3ccc(C(F)(F)F)cc3)c2C1 (stereo not drawn)	-7.135%
O=C(NC1CCCC1)N1C[C@H]2CN(c3ccncc3)C[C@@]2(C(=O)O)C1	-18.18%
Cc1nc(CN2CCCN(c3nccs3)CC2)no1	78.71%
COCCN1CCCC2(CCN(c3nccnc3N(C)C)C2)C1=O (stereo not drawn)	-5.787%
O=C(c1cncc(N2CCC(O)(CO)CC2)n1)N1CCCC1	-6.183%
O=C(N[C@]12CC1CN(C(=O)c1ccco1)C2)c1ccco1 (stereo partly drawn)	-8.008%
O=C(Nc1ccccc1OC(F)(F)F)C1CCS(=O)(=O)C1 (stereo not drawn)	4.045%
O=C(c1cc(-c2ccc(O)cc2)n[nH]1)N1CCCC1c1cccnc1 (stereo not drawn)	-9.956%

Compound	Percent Effect
CCc1ncc(CN(C)C2CCN(C(C)C)CC2)cn1.O=C(O)CC(O)(CC(=O)O)C(=O)O	161.6%
COCC(=O)N1CC[C@@H]2CN(Cc3cccnc3)S(=O)(=O)[C@@H]2CC1	104.6%
Cc1ccc(C(=O)NCc2cccnc2N(C)C)s1	92.24%
c1cc(-c2noc(-c3cc(C4CC4)on3)n2)cc(N2CCCCC2)n1	-2.255%
CC(=O)Nc1ccc(-c2cn(CCn3c(C)cc(C)nc3=O)nn2)cc1	-7%
O=C(Cc1ccon1)N(CCC(F)(F)F)C1CCCC1	-15%
NC(=O)N1Cc2nccn2CC(Cn2ncccc2=O)C1 (stereo not drawn)	106.3%
Cc1cc(C)c2c(N3CCN(Cc4ncccc4C)CC3)ncnc2n1	-39.06%
Cc1ncncc1-c1ccnc(N)n1	103.4%
O=C(O)C(F)(F)F.O=C(O)C(F)(F)F.O=C(c1cnccn1)N1CCCC2(CCN(Cc3cccnc3)C2)C1 (stereo not drawn)	-9.392%
CCSc1ccccc1C(=O)N1CC2(COC(C)(C)OC2)C1	0.7993%
Cc1ccc(S(=O)(=O)N2CCC(c3n[nH]cc3C(=O)N(C)C)CC2)cc1	124.5%
O=C(CC1CCCCC1)N1CCN(C(=O)NCc2ccccn2)CC1	-2.156%
Cc1c(CN2CCc3nc4sccc4c(=O)n3CC2)cnn1C.Cl	100.5%
COCC(NC(=O)c1cn2ccsc2n1)c1ccnn1C (stereo not drawn)	103.8%
CCN(Cc1noc(C(C)(C)C)n1)Cc1ccc(C#N)cc1F	-6.556%
CC(C)c1cc(C(=O)NCC2(C(N)=O)CCOCC2)nn1C(C)(C)C	-12.39%
Cc1nc(C2CCCN(C(=O)c3csc(C)n3)C2)no1 (stereo not drawn)	-14.77%
N#Cc1ccc2c(c1)CN(C(=O)c1nc[nH]n1)C2c1cnco1 (stereo not drawn)	-15.48%
O=C(NC1CC(=O)N(C2Cc3ccccc3C2)C1)c1cnccn1 (stereo not drawn)	-14.57%
CCc1nnsc1C(=O)N1CCN(CC(O)CC)CC1 (stereo not drawn)	-1.027%
CCc1nc(C2CCCN(C(=O)C(C)(C)NS(C)(=O)=O)C2)no1 (stereo not drawn)	113.6%
CSCCC(=O)N1C[C@@H](C)[C@](O)(C(C)C)C1	109.4%
N[C@H]1CN(C(=O)Cc2ccc(Cl)c(Cl)c2)C[C@@H]1C1CC1	0.666%
Cc1nc(-c2ccc(CNS(=O)(=O)N(C)C)cc2)ccc1C(N)=O	115%

Compound	Percent Effect
CCc1ccc(CN2C[C@@H]3OCCN(c4ccnc(N(C)C)n4)[C@@H]3C2)o1.O=C(O)C(F)(F)F	11.89%
CCc1nc(C2CCCN(C(=O)NC3CC3)C2)no1 (stereo not drawn)	109.2%
CC(=O)N(C)Cc1ccc(OCc2cccs2)cc1	14.59%
O=C(Nc1cc(F)ccc1OCC1CCCO1)N1CCSCC1 (stereo not drawn)	95.33%
CCNc1cc2c(nn1)CCN(C(=O)c1cc3nc(C)ccc3o1)C2	0.3764%
CC(C)NC(=O)N1CC(=O)c2sc(Nc3ccc(C#N)cc3)nc2C1	104.4%
Cc1occc1C(=O)N1CCO[C@H]2[C@H](Oc3cccnc3)CC[C@@H]21.O=C(O)C(F)(F)F	-18.12%
O=C(c1ccc2c(c1)OCO2)N1CCN2C(=O)NC[C@H]2C1	6.694%
CC(C)NC(=O)N1CCc2onc(C(=O)Nc3cccnc3)c2C1.O=C(O)C(F)(F)F	-28.12%
CC(C)N1CCC(Cc2cncc(-c3cc(F)ccc3C(=O)O)n2)CC1	98.45%
Cc1ccc(CN2C[C@@H]3[C@@H](C(=O)NCC(C)C)CCS(=O)(=O)[C@@H]3C2)cc1.O=C(O)C(F)(F)F	114.4%
CN1CCC(NC(=O)c2cc(F)cc(Cl)c2O)C1=O (stereo not drawn)	115.3%
CCN(CC)C1(Cc2cc(CC(C)C)on2)COC1	-8.16%
CN(C)CC1(O)CCN(C(=O)c2cnc(CN3CCCC3)s2)C1 (stereo not drawn)	-12.27%
CN(c1nc(CSc2nnc(Cn3cncn3)o2)cs1)C1CC1	-4.174%
CCN(CC)C(=O)c1nc2c(s1)CCN(Cc1cccc(OC)c1)CC2.O=C(O)C(F)(F)F	-1.01%
CCn1cnnc1CNC(=O)N1CCN(Cc2ccccc2)CC1	4.693%
CN(C)S(=O)(=O)N1CCCC1C(=O)N1CCSCC1 (stereo not drawn)	-27.44%
CN(C)C[C@@H]1CN(Cc2ccccc2C#N)C[C@@H]1CO	8.186%
COc1ccc(OC)c(Sc2ncccc2C(=O)NCCSC)c1	104.4%
c1ccc2nc(N3CCCC(Cn4cncn4)C3)cnc2c1 (stereo not drawn)	3.637%
COCCN(Cc1nccs1)c1nc2c(s1)c(C)nn2C	-7.769%
COc1ccc(CN2C[C@@H]3CN(Cc4ccncc4)C[C@@H]3C2=O)cc1.O=C(O)C(F)(F)F.O=C(O)C(F)(F)F	-12.53%
CN(C)C(=O)N1C[C@@H]2COC[C@]2(c2nnc(C3CC3)o2)C1	1.303%
Cc1nc(C)n(C2CCCN(C(=O)c3ccc(N(C)C)nn3)C2)n1 (stereo not drawn)	-4.997%

Compound	Percent Effect
Cc1nn(C)c(N(C)C)c1CNCc1cccnc1N1CCOCC1	75.62%
O=C(CN1CCCC(c2ccn[nH]2)C1)Nc1nc2c(s1)CCC2 (stereo not drawn)	-12.59%
O=C(N[C@H]1CN(c2ccncc2)C[C@@H]1C1CC1)C1CCOCC1	31.8%
CN1CCCN(c2nccc(-c3c[nH]nc3C3CCCCC3)n2)CC1	25.46%
Cc1nc2ncnn2c2ccn(-c3cccnc3O)c(=O)c12	-8.283%
O=C(NCCn1cccc1)C1CCN(C2CCCCC2)CC1	3.682%
CN([C@@H]1CC[C@@H](N2CCOCC2)[C@@H]1O)S(=O)(=O)c1ccccc1	122.9%
Cn1cnc2c1C(COCc1ccccc1)N(Cc1cccnc1)CC2.O=C(O)C(F)(F)F.O=C(O)C(F)(F)F.O=C(O)C(F)(F)F (stereo not drawn)	3.52%
CCOCCNS(=O)(=O)c1cc(C)c2nc(O)cc(C)c2c1	93.93%
COc1cccc(-c2cc(NCCN(C)C)nc3[nH]ccc23)n1	-69.14%
CN(C)c1cncc(C2CCN(CC(N)=O)CC2)n1	103%
CN1CCN(C[C@@H]2CN(C(=O)CCc3cn[nH]c3)C[C@@H]2CO)CC1	-11.62%
O=C(O)C(F)(F)F.c1csc(CN2CCc3onc(Cn4cccc4)c3C2)c1	-13.64%
CN1CCN(c2cc(NC(=O)c3cnccn3)ncn2)CC1	-2.529%
CC(C)OCCN1CCC(Nc2nccnc2C#N)CC1	120.8%
O=C(O)C(F)(F)F.O=C1CO[C@@H]2CN(CC3CC3)C[C@H]2N1Cc1cccc(F)c1	2.959%
Cc1occc1CNC(=O)C1CCCN1C(=O)C1CC1 (stereo not drawn)	-6.321%
C[C@@H]1CN(C(=O)c2ccc(C#N)nc2)CC[C@@]1(O)C1CCOCC1	-17.54%
Cc1ccc(C2COCCN2C(=O)c2ccc(N(C)C)cc2)o1 (stereo not drawn)	16.04%
CC(Cn1ccnc1)NC(=O)N(C)Cc1ccco1 (stereo not drawn)	7.542%
Cn1cccc1C(=O)NC[C@H]1C[C@@H]2CN(C(=O)c3ccco3)C[C@@H]2O1	102.1%
CC(C)(C)CN1CCC(c2nccnc2Nc2cnccn2)CC1	104.1%
CNC(=O)c1ccc(OC)c(NCc2noc(-c3ccsc3)n2)c1	-18.11%
